From PubChem
Rows were chosen to be rich in hits. Some 2.4% of all compounds tested hit in one or more screens of this group.
D2 ag-1: activates the human D2 dopamine receptor | P14416 | DiscoveRx PathHunter D2 beta-arrestin, luminescence, 90 min; 100% = 57 uM dopamine signal | activation, % (concentration not given with the values) | actives 0.084% (n = 360,000); in the data active means activation above about 40%; inconclusive means between about 15% and that limit
Target sequence (P14416 whole entry, looked up): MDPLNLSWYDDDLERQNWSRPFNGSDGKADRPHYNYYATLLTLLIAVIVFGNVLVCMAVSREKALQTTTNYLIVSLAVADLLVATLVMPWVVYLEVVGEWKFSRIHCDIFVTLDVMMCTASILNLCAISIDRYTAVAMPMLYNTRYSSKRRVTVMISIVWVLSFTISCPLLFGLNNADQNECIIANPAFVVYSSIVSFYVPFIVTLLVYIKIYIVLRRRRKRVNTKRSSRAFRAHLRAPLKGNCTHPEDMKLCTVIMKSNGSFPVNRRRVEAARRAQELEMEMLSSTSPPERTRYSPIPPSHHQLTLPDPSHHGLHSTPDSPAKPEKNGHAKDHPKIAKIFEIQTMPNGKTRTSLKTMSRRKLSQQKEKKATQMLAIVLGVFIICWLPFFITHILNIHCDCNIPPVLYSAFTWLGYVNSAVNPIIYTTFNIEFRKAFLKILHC
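DiscoveRx PathHunter D2 beta-arrestin cells (2,100/well) attached overnight, then compound-stimulated 90 min at 37 C in HBSS/10 mM HEPES/0.1% Tween-20 buffer; beta-galactosidase complementation read by luminescence after 1 h at ambient temperature. Dopamine 57 uM final (EC100) as control.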
D2 antag: antagonizes the human D2 dopamine receptor | inhibition, % at 10 µM | P14416 | AID 485344 | HEK293 TREx D2 cells, calcium flux, dopamine EC80 | actives 2% (n = 340,000); in the data active means inhibition above about 30%; inactive means below that, where a call was filed; further: 0% is about no effect
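Inhibition of EC80 dopamine-driven calcium flux, recorded kinetically, defines activity here; cells are a tetracycline-induced HEK293 T-REx line expressing force-coupled D2.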
D2 PAM-1: human D2 receptor positive allosteric modulation; P14416; DiscoveRx D2 beta-arrestin cells, luminescence, 90 min; 100% = 57 uM dopamine signal; potentiation, % (concentration not given with the values); actives 0.23% (n = 360,000); in the data active means potentiation above about 50%; inconclusive means mostly about 30% to 49%
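PathHunter beta-arrestin assay in DiscoveRx D2 cells. Compounds were added with an EC20 of dopamine (50 nM final) for 90 min at 37 deg C. Luminescence was read 1 h after detection reagent, with 57 uM dopamine as the EC100 control.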
D2 PAM-2: positively modulates the human D2 dopamine receptor allosterically. actives 0.34% (n = 340,000). AID 485347. P14416. potentiation, % at 10 µM. HEK293 T-REx D2, calcium flux, EC20 dopamine potentiation;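 active means potentiation over 3 SD above the plate norm, cut at about 30% in these data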; further: 0% is about no effect
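Tetracycline-induced Hek293 Trex D2 cells, force-coupled to calcium, loaded with no-wash calcium dye. Compound added with 180 s kinetic read for agonism, then EC20 dopamine and a further 180 s read for potentiation.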
D2 ag-2: agonists of human D2 dopamine receptor | P14416 | HEK293 T-REx D2 cells, calcium flux agonist mode | activation, % at 2 µM | actives 0.53% (n = 340,000) | AID 485358;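 active means activation over 3 SD above normal in the single-dose calcium agonist read, cut at about 30% in these data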; further: 0% is about no effect
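In this primary screen, compounds producing a positive calcium signal within 180 s of addition to tetracycline-induced, force-coupled HEK293 Trex D2 cells are flagged; cells are dye-loaded with a no-wash calcium kit beforehand.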
* hit, by the source's call; ? = inconclusive; nt = not tested or not shown; ! = repeats disagree.

SMILES	D2 ag-1	D2 antag	D2 PAM-1	D2 PAM-2	D2 ag-2
CC(=O)N1c2ccc(S(=O)(=O)NCC3CCC(C(=O)Nc4cccc(F)c4)CC3)cc2CC1C (stereo not drawn)	nt	nt	nt	2.5	0.1
CCn1cc([N+](=O)[O-])c(C(=O)Nc2ccc3c(c2)OCCO3)n1	4.4	69.2*	9.8	-13.0	1.0
Cc1ccc(NS(=O)(=O)c2ccc(-c3cc(C)no3)cc2)c(C)c1	nt	nt	nt	7.2	0.1
CCOC(=O)CC(NCc1ccc(OC)c(OCC)c1)c1ccc(C)cc1 (stereo not drawn)	-0.2	60.6*	-12.9	-20.1	-0.3
COc1ccc(CC(=O)Nc2cccc(-c3nnc(-c4ccc(C)cc4)o3)c2)cc1OC	?	-18.3	19.0	5.5	1.0
CCOC(=O)c1c(C)[nH]c(C)c1S(=O)(=O)NCC1CCN(Cc2ccc(C)cc2)CC1	-2.0	86.5*	-32.0	-23.9	-0.4
Cc1ccc(C)c(NC(=O)c2cc(C)nc3ccccc23)c1	-0.5	-2.4	12.5	1.5	-2.0
N#CCC(=O)Nc1ccc(C(=O)OCC(=O)C23CC4CC(CC(C4)C2)C3)cc1	-4.4	-0.4	-1.8	11.7	1.2
CCOC(=O)c1c(-c2ccc(OC)cc2)oc2ccc(OCC(N)=O)cc12	?	19.3	-3.1	-6.7	0.1
CS(=O)(=O)Oc1ccc2c(c1)O/C(=C\C=C\c1ccccc1)C2=O	2.5	37.5*	-2.8	-3.2	3.4
CCc1ccccc1NC(=S)NC1CC2CCC(C1)N2Cc1ccc(F)cc1 (stereo not drawn)	-0.4	78.3*	-6.0	-28.1	1.4
O=C(NC1CCCCC1)c1ccc(CS(=O)(=O)Cc2ccccc2F)o1	-0.7	43.8*	-4.4	-0.6	1.3
Cc1nn(-c2ccc(Cl)cc2)c2sc(C(=O)N3CCN(c4ccccn4)CC3)cc12	1.0	1.0	-6.6	31.6*	-1.4
CCOC(=O)c1c(C)n(C)c2ccc(OC)c(NC(=O)CN3CCSCC3)c12	-3.8	-12.4	-7.7	0.8	-0.2
CCN(CC(=O)NCc1ccc(F)cc1)C(=O)CN1CCN(c2ccc(OC)cc2)CC1	0.5	8.2	-4.2	1.4	-0.1
Cc1ccc(C(=O)NCCN2C3=NC[C@@H](Cc4ccccc4)N3C[C@H]2Cc2ccc(O)cc2)cc1Br	1.7	68.1*	-17.5	-21.1	-0.1
CC(C)OP(=O)(c1ccc(N(C)C)cc1)C(O)c1ccccc1F (stereo not drawn)	-3.5	-7.0	-8.0	-3.2	0.4
c1ccc(CCn2nnnc2CN2CCCc3ccccc32)cc1	1.2	8.8	1.1	-5.1	-0.2
CN1CCN(c2ccc(Cl)cc2NC(=O)C2COc3ccccc3O2)CC1 (stereo not drawn)	-0.3	1.8	-14.3	5.7	0.2
O=c1[nH]c(NNC(=S)NC2CCCCC2)nc2c1C1(CCCC1)Cc1ccccc1-2	-0.6	38.2*	-1.8	13.5	-2.5
CCOc1ccc(C(=O)c2cn(CC(=O)Nc3ccc4c(c3)OCCO4)c3ccc(F)cc3c2=O)cc1	nt	nt	nt	1.9	1.0
COc1ccc(OCC(=O)Nc2ccccc2C(=O)N2CCOCC2)cc1	-4.9	-14.6	-5.2	35.7*	-0.6
CN(C)CCNC(=O)c1cccc(NS(=O)(=O)c2ccc(Cl)c(Cl)c2)c1	-4.3	34.8*	-29.6	-7.5	2.6
O=C(OCc1ccccc1)N1CCC2CC1c1ccc(N3CCN(Cc4ccc5c(c4)OCO5)CC3)cc12 (stereo not drawn)	-3.4	nt	-14.7	nt	nt
O=C(NCc1ccccc1)c1ccc(C(=O)NCc2ccccc2)cc1	3.9	nt	3.3	nt	nt
SMILES	D2 ag-1	D2 antag	D2 PAM-1	D2 PAM-2	D2 ag-2
COc1ccc(CCNc2ncnc3c2c(-c2ccccc2)cn3-c2ccc(F)cc2)cc1OC	nt	nt	nt	-2.0	-0.3
Cc1cnc(C(=O)NCC(=O)Nc2ccccc2Br)cn1	-4.0	15.0	-21.3	0.8	-0.2
OC1(c2cccc(F)c2)CCN(Cc2ccncc2)CC1	-2.6	55.8*	-40.8	-22.0	-0.3
Nc1nc(Cl)nc2c1ncn2[C@@H]1O[C@H](CO)[C@@H](O)[C@H]1O	2.0	37.4*	-17.3	12.3	4.0
Cc1cc(C)c(/C=C/c2onc(C)c2S(=O)(=O)N2CCC(C(=O)N3CCN(c4ccccc4)CC3)CC2)c(C)c1	nt	nt	nt	-6.6	0.9
Cc1cc(C)n(-c2ccc([N+](=O)[O-])cc2)n1	2.0	34.2*	-0.7	-2.1	-0.7
CCOC(=O)CC1C(=O)NCCN1c1nc2ccc(C)cn2c(=O)c1/C=C1\SC(=S)N(C(C)CC)C1=O (stereo not drawn)	nt	31.8*	nt	-5.9	72.7*
N#CC(C#N)=C1C=C2C=C(N3CCOCC3)CCC2CC1 (stereo not drawn)	-3.1	65.3*	14.2	-25.7	132.0*
CSc1ccc(/C=N\Nc2nncn2N)cc1	43.4*	3.7	-3.3	1.9	-0.3
Cc1cc(C)n(C(=O)CN2C(=O)c3ccccc3C2=O)n1	-1.2	3.0	-5.9	-1.9	-0.6
Fc1ccc(N2CCN(Cc3cn[nH]c3-c3ccccc3)CC2)cc1	0.9	-4.2	-14.8	-14.5	6.0
Cc1ccccc1Nc1nnc(-c2ccc(C)c(S(=O)(=O)NCC3CCCO3)c2)c2ccccc12 (stereo not drawn)	nt	nt	nt	-1.7	-1.4
Cc1ccn(CC(C)C(=O)O)n1 (stereo not drawn)	-3.3	33.9*	-4.5	-13.6	0.7
CN(c1ccccc1C(=O)Nc1cccc(Cl)c1Cl)S(C)(=O)=O	-2.1	53.3*	-10.8	-8.1	0.5
CCCCS(=O)(=O)CC(COc1ccccc1)OC(=O)c1ccccc1 (stereo not drawn)	-3.0	34.9*	-6.3	0.6	1.3
c1ccc(COc2cccc(CN3CCCCC3)c2)cc1	-5.2	nt	-4.9	-12.8	nt
CC(C)=C1C2CCC1C(C(=O)NCCc1ccccc1)C2C(=O)O (stereo not drawn)	0.6	-37.7	-9.8	-10.8	39.4*
Cn1c(=O)c2c(nc(OCc3cccnc3)n2Cc2c(F)cccc2Cl)n(C)c1=O	-2.0	43.3*	-8.8	nt	0.3
O=C(CNc1ccccc1)N/N=C/c1ccc2c(c1)OCO2	-0.2	37.3*	-10.4	-8.3	-0.5
CCCCN1C(=O)C(O)=C(C(C)=O)C1c1ccccc1 (stereo not drawn)	-0.5	-10.5	8.5	-0.8	-1.3
Fc1cccc(CSc2ncnc3c2oc2ccccc23)c1	-3.1	30.5*	-5.5	-9.7	0.8
N/C(=N\OC(=O)c1ccc(Cl)cc1)c1ccc(Cl)cc1	?	-18.6	86.2*	0.4	0.0
Cc1ccc(N2CCN(CC3CC=CCC3)CC2)cc1 (stereo not drawn)	-1.8	36.5*	-15.4	-16.3	0.2
Cn1ncc2c(O/N=C(\N)c3ccc(C(C)(C)C)cc3)ncnc21	85.9*	-1.5	85.3*	13.2	0.3
CCCCCCN1C=CC(=C/C=C(\C#N)C(=O)OCC)C=C1	6.9	7.9	-3.9	2.7	43.1*
CCOc1cc(CN2CCN(CCOCCO)CC2)ccc1OC	-1.8	-5.3	-7.5	1.9	-0.1
COc1cc(NC(=S)N2CCN(c3ccccn3)CC2)c(OC)cc1Cl	7.3	12.1	-3.5	-8.5	34.2*
CC1(Cc2ccc(Cl)s2)C(=O)Nc2c(Cl)ccc(Cl)c21 (stereo not drawn)	-5.0	nt	-9.8	nt	nt
COc1ccc(CN2CCC(=O)N([C@H](CO)c3ccccc3)CC2)cc1	-1.8	52.5*	-19.6	-10.7	-0.3
